Our source for the growth values is PubChem BioAssay (NCI).

About 83,000 compounds went through this panel and 20% of them were active in at least one assay; those are over-represented in the sample as a whole.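 A percent growth of 40 corresponds to 60% growth inhibition; 0 means no net growth; -100 means all cells died. Active threshold: below 10.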 A number with no mark means an inactive call. Calls of active or inactive are those of the source.

The subject of the assay is LOX IMVI melanoma. The assay is described as follows: NCI-60 one-dose screen, 48 h (100 = growth as untreated, 0 = no growth, -100 = all killed). The settings on record: 10 µM unless noted. As to the method: Growth inhibition of the LOX IMVI human tumor cell line is measured as a screen for anti-cancer activity. Cells are grown in 96 well plates and exposed to the test compound for 48 hours. Compounds are tested at a single concentration, which is 10^-5 M for most compounds. The reported endpoint is percent growth (GI% or GIPRCNT), where numbers from 0 - 100% represent growth inhibition, and numbers from -100% - 0 represent cell death. For example, a value of 40 represents 60% growth inhibition. A value of 0 means no net growth occurred over the course of the experiment. A value of -40 indicates 40% of cells at the beginning of the experiment died by the end of the experiment. A value of -100 means all cells are dead at the end of the experiment.
NCI-60 Human Tumor Cell Lines Screen was performed using the standard one-dose NCI protocol, which is described in more detail at https://dtp.cancer.gov/discovery_development/nci-60/default.htm.
Compounds with GIPRCNT values below 10 were considered active. Activity score was based on GIPRCNT using the following formula: […]
Score is 0 for GIPRCNT values of 100 or above, 50 for GIPRCNT values of 0, and 100 for GIPRCNT values of -100.
`CC(=O)OCC1OC(OCC2OC(OC(C)=O)C(OC(C)=O)C(OC(C)=O)C2OC(C)=O)C(OC(C)=O)C(OC(C)=O)C1OC(C)=O` (stereo not given): the growth was 95.7%. For `CCNc1nc(N2CC(=O)Nc3cc(OC)ccc32)c2ccccc2n1` the value was 20.5%; for `OCc1c(-c2ccccc2)nc2sccn12`, 104%; for `NC(C(=O)O)C(O)c1ccc(OCc2ccccc2)c(OCc2ccccc2)c1` (stereo not given), 99.1%.

`COc1cc2c3c(c(=O)oc2cc1OS(=O)(=O)c1ccc(C(F)(F)F)cc1)CCCCC3`: the growth is 93.5%. Next, `O=C(NCCCN1CCN(CCCNC(=O)C2CCCCC2)CC1)C1CCCCC1`: 101%.

For the molecule `COc1ccc(-c2cn[nH]c2-c2cc(OC)c3c(c2)OCO3)cc1`, the growth was 22.8%. With `O=c1oc2c([nH]c3ccc4ccccc4c32)c2ccccc12`, the growth was 98.8%. With `N#Cc1ccc(NC(=O)c2ccc3cccnc3c2O)cc1`, the growth is 21.9%. For `Nc1c(C(=O)Nc2ccccc2)sc2nc3c(cc12)CCC3` the value was 89.1%; for `O=S(=O)(NCCCNc1nccc(-c2c(-c3ccc(O)cc3)nc3sccn23)n1)c1ccc(F)cc1`, -29.4% (active).

With `CN(C)c1ncc(-c2ccc(C(F)(F)F)cc2)c(NC2CCCCCC2)n1`, the growth is 66.2%. As to `CCCCn1c(=O)c(C2CNC(=O)c3ccccc3N2)cc2ccccc21` (stereo not given), the growth was 97.3%. Regarding `COc1ccc2c(c1)C(=O)/C(=C/c1ccc(O)cc1)O2`, the growth is 45.5%. For `COc1cccc(-n2cc(-c3nc(Cl)c4ccccc4n3)nn2)c1` the value was 109%; for `O=C1CCCCN1CCCCC#Cc1ccccc1C#Cc1ccccn1`, 96.8%; for `CCCCNC(=O)NS(=O)(=O)c1ccc(N2N=C(c3ccc(C)cc3C)CC2c2ccc(OC)cc2)cc1` (stereo not given), 56.2%. For `CCN1C(=O)/C(=c2\sc3n(c2=O)C2C(NN=3)N(CC)C(=S)N2CC)c2ccccc21` (stereo not given) the value was 98.4%; for `CCC1=C[C@@H]2CN(C1)Cc1c([nH]c3ccccc13)[C@@](C(=O)OC)(c1cc3c(cc1OC)N(C=O)[C@H]1[C@@](O)(C(=O)OC)[C@H](OC(C)=O)[C@]4(CC)[C@@H]5C[C@@H]5CN5CC[C@]31[C@@H]54)C2`, 7.6% (active). Next, `Cc1cc(C)c(S(=O)(=O)N2CCN(c3cc4c(cc3F)c(=O)c(C(=O)O)cn4C3CC3)CC2)c(C)c1`: 29.6%; `Nc1c(C(=O)Nc2ccccc2)sc2nc3c(cc12)CCCCC3`: 22.1%. For the molecule `CC(C)C(C(=O)CCN(C)C)c1ccc(Cl)cc1` (stereo not given), the growth was 98.5%. Consider `CCNC(=O)C1CCCN1C(=O)C(CCCN=C(N)N)NC(=O)C(CC(C)C)NC(=O)C(CC(C)C)NC(=O)C(Cc1ccc(O)cc1)NC(=O)C(CO)NC(=O)C(Cc1c[nH]c2ccccc12)NC(=O)C(Cc1cnc[nH]1)NC(=O)C1CCC(=O)N1` (stereo not given), for which the growth is 95.1%. Consider `O=C(CCC(=O)OC1CCCC1)OC1CCCC1`, for which the growth is 105%. `O=c1cc(C2NCCc3c2[nH]c2ccccc32)c2c(ccc3ccccc32)o1` (stereo not given): the growth is 36.8%.

`CCC1CCc2nc3sc(C(=O)Nc4ccccc4F)c(N)c3cc2C1` (stereo not given): the growth is 62.8%. For `O=S(=O)(NCCCNc1cc(-c2cn(-c3ccccc3)nc2-c2cccc(O)c2)ccn1)c1ccc(Cl)cc1` the value was 3.96% (active); for `Clc1cccc(Cl)c1Cn1c(-c2cncs2)nc2ccccc21`, 85%.

`C/C(=N\NC(=O)CC#N)c1cc2cc(Cl)ccc2o1`: the growth is 103%. As for `O=C1CCCCC=C1C[N+](=O)[O-]`, the growth was 81.1%. For `COc1ccc(/C=C/C(=O)OCC(=O)NNC(=O)c2ccccc2)cc1OC` the value was 87.1%; for `CCn1cc(C(=O)O)c(=O)c2cc(F)c(N3CCN(S(=O)(=O)c4cccc5ccccc45)CC3)cc21`, -39% (active). Next, `Cc1nn(-c2ccc(Cl)cc2)c(=O)n1CCOc1ccccc1Cl`: 90.1%; `COC(=O)c1ccc(C)cc1`: 99.5%; `COc1cc(NC(=O)CCl)ccc(=O)c1`: 49.1%. For `Clc1ccc(-c2nc(-c3ccco3)cn3ccnc23)cc1` the value was 55.2%. For the molecule `CC1=NN2C(=NC3=C(CCC/C3=C\c3ccc(Cl)cc3)C2c2ccc(Cl)cc2)S1` (stereo not given), the growth is 60.6%. For `CCOC(=O)c1cc(/C(=N\O)c2cc(OC)c(OC)c(OC)c2)n2cc(C)cc(C)c12`, the growth was 31.8%.

`COc1ccc(-c2nnc(COc3ccc(NC(=O)Nc4ccc(Cl)c(C(F)(F)F)c4)cc3F)o2)cc1`: the growth was 1.05% (active).

Turning to `COc1cc(-c2csc(NC(=O)c3cc(C(F)(F)F)cc(C(F)(F)F)c3)n2)cc(OC)c1OC`, the growth was 26.5%.
